Shown are actives, neighbours in structure and some others; about 1.4% of the full set was active somewhere.
FBPA Giardia inh: Giardia lamblia aldolase inhibition. A8B2U2. purified Giardia FBPA. Potency, µM (doses to about 59.6 µM), without a hit: at the highest dose activity, negative = inhibition, most hits filed as inhibitors. actives 0.71% (n = 290,000); also: nearly all actives have a fitted effect of over 55% in size
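Giardia FBPA (40 nM reagent) was preincubated 10 min at RT with compound (up to 57.5 uM final), then substrate plus GAPDH/TPI/NAD/arsenate coupling system with diaphorase/resazurin was added; resorufin fluorescence (525/598 nm) was read after 20 min.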
TbPYK inhibitor: T. brucei pyruvate kinase inhibition; TbPYK enzyme, Kinase-Glo Plus ATP luminescence, 45 min; Potency, µM (doses to about 76.8 µM), without a hit: at the top dose activity, negative = inhibition, actives largely listed as inhibitors; actives 0.12% (n = 410,000); AID 624173; also: nearly all actives have a fitted effect of over 50% in size
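Luminescence from Kinase-Glo Plus, added after a 45-minute room-temperature reaction, served as the end-point read-out. The enzyme and substrate were preincubated with compound before ADP (130 uM final) initiated turnover. Concentration-effect curves came from normalized qHTS data.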
RE007 growth inh: less growth of the S. pombe RE007 Vpr strain. actives 0.21% (n = 360,000). Potency, µM (titrated, usually from 92.2 µM), for the others: at the highest dose activity change, negative = less growth, actives largely listed as inhibitors. AID 651644. S. pombe RE007 Vpr strain, BacTiter-Glo ATP luminescence, 24 h; active = well fitted falling curve with a large enough effect; inconclusive = small, poorly fitted or top-dose-only effect; inactive = no such curve, though single readings can be large or run the other way; also: nearly all actives have a fitted effect of over 50% in size
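Fission yeast RE007 carrying one integrated HIV-1 vpr copy, seeded at OD 0.01 in PMG+AL medium with 23 nL pinned compound. Grown 24 h at 30 degrees; viability read by BacTiter-Glo luminescence after 5 min.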
AmpC inh detg: inhibitors of E. coli AmpC beta-lactamase with detergent; actives 0.041% (n = 370,000); AID 485294; AmpC hydrolysis of nitrocefin, absorbance 480 nm, 0.01% Triton; Potency, µM (top dose mostly 114 µM), without a hit: at the top dose activity change, negative = inhibition, usual class: inhibitors;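 also: 0% = no-compound wells and -100% = no-enzyme wells; nearly all actives have a fitted effect of over 25% in size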
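20 mM phosphate pH 7.0 + 0.01% (detergent screen) or 0.0001% Triton X-100; 5.3 nM AmpC reagent; cpd preinc 15 min RT; nitrocefin (800 uM stock) to start; A480 q20 s × 4 min; Activity was normalised to no-enzyme and no-compound control wells.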
LmPK inhibitor: blocks Leishmania mexicana pyruvate kinase activity | Q27686 | purified LmPK, Kinase-Glo ATP luminescence, 1 h | Potency, µM (series often up to 57.5 µM), for the others: at the highest dose activity change, negative = inhibition, actives largely listed as inhibitors | actives 0.37% (n = 290,000)
Target sequence (Q27686 whole entry, looked up): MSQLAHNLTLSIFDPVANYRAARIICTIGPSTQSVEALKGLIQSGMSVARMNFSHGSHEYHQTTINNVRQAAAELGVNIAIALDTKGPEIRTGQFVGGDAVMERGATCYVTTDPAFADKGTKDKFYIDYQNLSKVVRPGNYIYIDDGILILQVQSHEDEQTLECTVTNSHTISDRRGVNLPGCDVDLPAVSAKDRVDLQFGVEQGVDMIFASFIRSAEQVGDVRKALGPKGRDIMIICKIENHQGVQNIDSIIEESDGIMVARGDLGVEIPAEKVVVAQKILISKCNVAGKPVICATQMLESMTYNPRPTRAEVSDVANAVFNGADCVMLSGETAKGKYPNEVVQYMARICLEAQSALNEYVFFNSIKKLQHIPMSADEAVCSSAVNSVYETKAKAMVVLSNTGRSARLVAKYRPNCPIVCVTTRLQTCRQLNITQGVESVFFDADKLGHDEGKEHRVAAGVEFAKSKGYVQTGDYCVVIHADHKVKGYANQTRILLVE
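0.1 nM LmPK, 0.5 mM PEP, 0.1 mM ADP; 50 mM imidazole pH 7.2, 7 mM MgCl2, 50 mM KCl; 1 h RT. Kinase-Glo luminescence readout, normalized to no-enzyme (full inhibition) and uninhibited wells.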
AmpC no deterg: inhibitors of E. coli AmpC beta-lactamase without detergent; P00811; AmpC nitrocefin hydrolysis, absorbance 480 nm, 0.0001% Triton; actives 0.52% (n = 330,000); Potency, µM (titrated, usually from 57.1 µM), for inactives: at the top dose activity change, negative = inhibition, usual class: inhibitors;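 also: plate controls were no compound for no effect and no enzyme for full effect; nearly all actives have a fitted effect of over 20% in size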
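AmpC (5.3 nM in the dispensed reagent) in 20 mM phosphate pH 7.0 with 0.01% (detergent screen) or 0.0001% Triton X-100 was preincubated with compounds for 15 min at room temperature. Nitrocefin was then added from an 800 uM solution, and hydrolysis was followed at 480 nm.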
The depositor's hits bear a star; ? = inconclusive; . = not tested or not shown; [ ] = dose if it differs, or a comment. Unless noted, calls follow the shape of the dose curve; as a rule, active = well fitted curve in the direction sought with a large enough effect; inconclusive = small, poorly fitted or top-dose-only effect, or another doubt; inactive = no such curve, though single readings can be large; an effect the other way counts as inactive or inconclusive. Unless noted, % is scaled to controls: 0 for no effect and ±100 for the full control effect; potency is read from the fitted curve at half-maximal effect.

SMILES | FBPA Giardia inh | TbPYK inhibitor | RE007 growth inh | AmpC inh detg | LmPK inhibitor | AmpC no deterg
O=C(N/N=C/c1ccncc1)c1cccc(S(=O)(=O)N2CCCC2)c1 | . | 1% | ? | -11% | . | -11%
CCOC(=O)NCc1ccc2[nH]c(C)cc2c1 | -12% | -1% | 19% | ? | 0% | -21%
Cc1ccsc1C(=O)OCc1csc(-c2ccccc2)n1 | 0% | -23% | -13% | ? | 16µM* | -29%
Cc1cccc(NC(=O)C2C(c3ccccc3)C2(Cl)Cl)c1 (stereo not drawn) | -11% | 0% | -1% | -2% | -1% | -52%
Cc1ccc(C)c(NC(=O)CSc2nc(N)c(NC(=O)c3cccs3)c(=O)[nH]2)c1 | 1% | -1% | 13% | -17% | 3% | 14µM*
COc1cc(NC(=O)C2CCC(CNc3c(N4CCCCC4)c(=O)c3=O)CC2)cc(OC)c1 (stereo not drawn) | -1% | -7% | -6% | ? | 4% | 50µM*
COc1ccc(C)cc1NC(=O)NC1CCCCCCC1 | . | 3% | 8% | 3% | -1% | 22µM*
CCC(=O)Nc1nc2c(s1)COc1ccccc1-2 | 0% | -3% | 16% | 4% | 1% | 2.8µM*
COc1ccc(/C=C(\C#N)C(=O)OCC(=O)NCc2ccccc2Cl)cc1 | -12% | -2% | -4% | 1% | 2% | -24%
CCCCn1c(C(C)NC(=O)CC)nc2ccccc21 (stereo not drawn) | 0% | 1% | 15% | ? | -5% | -2%
CCCCCCC[n+]1ccc(-c2cc[n+](CCCCCCC)cc2)cc1 | -9% | -5% | 6.3µM* | -11% | -3% | 34%
O=C(O)c1ccc2nc(-c3ccco3)c(-c3ccco3)nc2c1 | 6.3µM* | ? | -11% | 2% | -24% | -21%
O=C(CNC(=O)c1ccccc1Br)N/N=C/c1ccco1 | -1% | 3% | 13% | 4% | -4% | -15%
COc1ccc(C2C(C(=O)Nc3ccccc3OC)=C(C)Nc3c(C(=O)Nc4ccccc4)cnn32)c(OC)c1 (stereo not drawn) | . | -2% | . | 8% | . | .
C=CCNC(=S)Nc1cccc2ccccc12 | 16µM* | 0% | -3% | 7% | 2% | -14%
C=CCn1c(SCC(=O)c2ccc(O)c(O)c2)nnc1-c1cccc(C)c1 | . | -24% | -14% | 0% | . | -25%
CCOC(=O)Cc1csc(NC(=O)Nc2ccc(Cl)cc2)n1 | -1% | 11% | -5% | -1% | 5% | -46%
CCOC(=O)N1CCN(c2cc(=O)n(-c3ccc(Br)cc3)c(=O)[nH]2)CC1 | -14% | -12% | -8% | ? | 1% | 0.56µM*
N#Cc1c(-c2ccco2)c2c([nH]c1=S)CCCC2 | ? | 18µM* | 8% | -1% | 3% | -42%
Cc1ccc(S(=O)(=O)NCC(c2ccc(N(C)C)cc2)N2CCc3ccccc32)cc1C (stereo not drawn) | . | -1% | . | 19% | . | .
CCCCSc1nnc([C@@H]2CCCN2C(=O)OC(C)(C)C)o1 | 2% | 1% | 6% | 32µM* | -1% | 64%
Cc1cccc[n+]1CC(=O)/C=C1\N(C)c2ccccc2C1(C)C | -4% | -11% | -4% | -5% | 2% | -4%
NC(=O)C1CCN(C(=O)CC2(CC(=O)O)CCCC2)CC1 | 2% | 4% | 2% | ? | 4% | -35%
CC(C)(C)OC(=O)N1CCC(c2c(C(=O)Nc3ccc4c(c3)OCO4)cnn2-c2ccc(F)cc2F)CC1 | . | -1%[15.4 µM] | . | 2% | . | .
Cc1cc(C)nc(/N=C2\NC(=O)CC(C(=O)O)N2c2ccc(Cl)cc2)n1 (stereo not drawn) | -14% | 6% | 4% | ? | -2% | 8.9µM*

Compound activity as filed in PubChem BioAssay.
